# According to the supplement of paper PMC8728848:
# The entries come from a sample that favours the strongest signals as a whole.
# Tests used:
# Test in all cases: glycan array binding signal (z-score within array); higher = stronger binding
# Conditions in all cases: glycan notation: IUPAC condensed, linker removed
# [1] = biological target: Gal(b1-4)GlcNAc(b1-2)[Gal(b1-4)GlcNAc(b1-4)]Man(a1-3)[Gal(b1-4)GlcNAc(b1-2)[Gal(b1-4)GlcNAc(b1-6)]Man(a1-6)]Man(b1-4)GlcNAc(b1-4)GlcNAc
# Method in brief: (§1)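 Arrays were curated from the Consortium for Functional Glycomics database, 3228 in total, and kept only where the protein sequence was available. Binding is expressed as a within-array Z-score. This score was averaged across arrays of the same protein sequence at different concentrations or buffers and across linkers, and negative values can be read as non-binding.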
# [2] = biological target: Gal(b1-4)GlcNAc(b1-2)[Gal(b1-4)GlcNAc(b1-6)]Man(a1-6)[Gal(b1-4)GlcNAc(b1-2)Man(a1-3)]Man(b1-4)GlcNAc(b1-4)[Fuc(a1-6)]GlcNAc
# Method in brief: as §1
# [3] = biological target: Gal(b1-4)GlcNAc(b1-3)Gal(b1-3)GlcNAc
# Method in brief: as §1
# [4] = biological target: Gal(b1-4)GlcNAc(b1-3)Gal(b1-4)GlcNAc(b1-2)Man(a1-3)[Gal(b1-4)GlcNAc(b1-3)Gal(b1-4)GlcNAc(b1-2)Man(a1-6)]Man(b1-4)GlcNAc(b1-4)[Fuc(a1-6)]GlcNAc
# Method in brief: as §1
# [5] = biological target: Gal(b1-4)GlcNAc(b1-3)Gal(b1-4)GlcNAc(b1-3)Gal(b1-4)GlcNAc
# Method in brief: as §1
# [6] = biological target: Gal(b1-4)GlcNAc(b1-3)Gal(b1-4)GlcNAc(b1-3)Gal(b1-4)GlcNAc(b1-2)Man(a1-3)[Gal(b1-4)GlcNAc(b1-3)Gal(b1-4)GlcNAc(b1-3)Gal(b1-4)GlcNAc(b1-2)Man(a1-6)]Man(b1-4)GlcNAc(b1-4)GlcNAc
# Method in brief: as §1
# [7] = biological target: Gal(b1-4)GlcNAc(b1-3)Gal(b1-4)GlcNAc(b1-3)Gal(b1-4)GlcNAc(b1-2)Man(a1-3)[Gal(b1-4)GlcNAc(b1-3)Gal(b1-4)GlcNAc(b1-3)Gal(b1-4)GlcNAc(b1-2)Man(a1-6)]Man(b1-4)GlcNAc(b1-4)[Fuc(a1-6)]GlcNAc
# Method in brief: as §1
# [8] = biological target: Gal(b1-4)GlcNAc(b1-3)Gal(b1-4)GlcNAc(b1-3)Gal(b1-4)GlcNAc(b1-3)Gal(b1-4)GlcNAc(b1-2)Man(a1-3)[Gal(b1-4)GlcNAc(b1-3)Gal(b1-4)GlcNAc(b1-3)Gal(b1-4)GlcNAc(b1-3)Gal(b1-4)GlcNAc(b1-2)Man(a1-6)]Man(b1-4)GlcNAc(b1-4)[Fuc(a1-6)]GlcNAc
# Method in brief: as §1
# [9] = biological target: Gal(b1-4)GlcNAc(b1-3)Gal(b1-4)GlcNAc(b1-3)Gal(b1-4)GlcNAc(b1-3)Gal(b1-4)GlcNAc(b1-3)Gal(b1-4)GlcNAc(b1-2)Man(a1-3)[Gal(b1-4)GlcNAc(b1-3)Gal(b1-4)GlcNAc(b1-3)Gal(b1-4)GlcNAc(b1-3)Gal(b1-4)GlcNAc(b1-3)Gal(b1-4)GlcNAc(b1-2)Man(a1-6)]Man(b1-4)GlcNAc(b1-4)GlcNAc
# Method in brief: as §1
# [10] = biological target: Gal(b1-4)GlcNAc(b1-3)Gal(b1-4)GlcNAc(b1-3)Gal(b1-4)GlcNAc(b1-3)Gal(b1-4)GlcNAc(b1-3)Gal(b1-4)GlcNAc(b1-3)Gal(b1-4)GlcNAc(b1-2)Man(a1-3)[Gal(b1-4)GlcNAc(b1-3)Gal(b1-4)GlcNAc(b1-3)Gal(b1-4)GlcNAc(b1-3)Gal(b1-4)GlcNAc(b1-3)Gal(b1-4)GlcNAc(b1-3)Gal(b1-4)GlcNAc(b1-2)Man(a1-6)]Man(b1-4)GlcNAc(b1-4)GlcNAc
# Method in brief: as §1
# [11] = biological target: Gal(b1-4)GlcNAc(b1-3)Gal(b1-4)GlcNAc(b1-3)[Gal(b1-4)GlcNAc(b1-3)Gal(b1-4)GlcNAc(b1-6)]GalNAc
# Method in brief: as §1
# [12] = biological target: Gal(b1-4)GlcNAc(b1-6)GalNAc
# Method in brief: as §1
# Gal3S4S(b1-4)GlcNAc = biological target: Gal3S4S(b1-4)GlcNAc
# Method in brief: as §1
# Gal4S6S(b1-4)GlcNAc = biological target: Gal4S6S(b1-4)GlcNAc
# Method in brief: as §1
# GalNAc6S(b1-4)GlcNAc = biological target: GalNAc6S(b1-4)GlcNAc
# Method in brief: as §1
# [13] = biological target: GlcNAc6S(b1-3)Gal(b1-4)GlcNAc
# Method in brief: as §1
# [14] = biological target: Man(a1-2)Man(a1-3)[Man(a1-2)Man(a1-6)]Man
# Method in brief: as §1
# [15] = biological target: Man(a1-2)Man(a1-3)[Man(a1-2)Man(a1-6)]Man(a1-6)[Man(a1-2)Man(a1-2)Man(a1-3)]Man(b1-4)GlcNAc(b1-4)GlcNAc
# Method in brief: as §1
# Man(b1-4)GlcNAc = biological target: Man(b1-4)GlcNAc
# Method in brief: as §1
# Neu5Ac(a2-3)Gal = biological target: Neu5Ac(a2-3)Gal
# Method in brief: as §1
# [16] = biological target: Neu5Ac(a2-3)Gal(b1-3)GlcNAc(b1-4)Gal(b1-4)Glc
# Method in brief: as §1
# [17] = biological target: Neu5Ac(a2-3)Gal(b1-3)[GlcNAc(b1-6)]GalNAc
# Method in brief: as §1
# Neu5Ac(a2-3)Gal(b1-4)Glc = biological target: Neu5Ac(a2-3)Gal(b1-4)Glc
# Method in brief: as §1
# [18] = biological target: Neu5Ac(a2-3)Gal(b1-4)GlcNAc(b1-2)Man(a1-3)[Neu5Ac(a2-6)Gal(b1-4)GlcNAc(b1-2)Man(a1-6)]Man(b1-4)GlcNAc(b1-4)GlcNAc
# Method in brief: as §1
# [19] = biological target: Neu5Ac(a2-3)Gal(b1-4)GlcNAc(b1-6)[Gal(b1-3)]GalNAc
# Method in brief: as §1
# [20] = biological target: Neu5Ac(a2-3)[Neu5Ac(a2-6)]GalNAc
# Method in brief: as §1
# [21] = biological target: Neu5Ac(a2-6)Gal(b1-4)GlcNAc(b1-2)Man(a1-3)[Gal(b1-4)GlcNAc(b1-2)Man(a1-6)]Man(b1-4)GlcNAc(b1-4)GlcNAc
# Method in brief: as §1
# [22] = biological target: Neu5Gc(a2-3)Gal(b1-4)GlcNAc(b1-3)Gal(b1-4)GlcNAc(b1-2)Man(a1-3)[Neu5Gc(a2-3)Gal(b1-4)GlcNAc(b1-3)Gal(b1-4)GlcNAc(b1-2)Man(a1-6)]Man(b1-4)GlcNAc(b1-4)GlcNAc
# Method in brief: as §1
binder,measurement,setting,value
PX14343H-pdi-506-26-506 (Parabacteroides distasonis) (protein) QPTGTMTTDSKLTSKESALALTNSAYLKNTVFNKMTPGWGCNTILLLEYMTGKATSENSQSNYKDFQDLLVSDRSLYIEDWWQDCYAGIANCNLALQKLGEFENLDASLVNGYMAEVKFMRALYYFYLVRIFGDVPKITTVQSELGELQVSRAPVKEIYDEIIIPDLLEAEQSDLAFSDHTGRVSMGAVKALLADVYLTYAGYPLQGGKSYYAESAKRSLEVIKSNEYTLFTDYESLRLPSQNNKGEFIYQVQFSLNKRHNESVRIFLPSRSGISAYDLEYGSLIPTKEFVESFEKGDKRTEEKQYFFTNYKGHPSKFSPGAAELEFMDLNGYYIYKFFDQVAVDNTAKSDLNWSVYRYTDVLLMYAEAQVNADGTPNQQSIDIVNQIRGRAGLAPFKQTNASAFLEEVWDQRYFDLCYENKMWFDMLRTRKIRDDKSGEYVDFIGYKTNWGKVYTETQLLFPIPLSERQANPNLTQNQGY,glycan array binding signal (z-score),[1],-0.221
same,glycan array binding signal (z-score),[2],0.886
same,glycan array binding signal (z-score),[3],-0.366
same,glycan array binding signal (z-score),[4],6.92
same,glycan array binding signal (z-score),[5],-0.114
same,glycan array binding signal (z-score),[6],3.24
same,glycan array binding signal (z-score),[7],6.72
same,glycan array binding signal (z-score),[8],0.292
same,glycan array binding signal (z-score),[9],0.552
same,glycan array binding signal (z-score),[10],4.45
same,glycan array binding signal (z-score),[11],0.311
same,glycan array binding signal (z-score),[12],-0.235
same,glycan array binding signal (z-score),Gal3S4S(b1-4)GlcNAc,-0.293
same,glycan array binding signal (z-score),Gal4S6S(b1-4)GlcNAc,-0.505
same,glycan array binding signal (z-score),GalNAc6S(b1-4)GlcNAc,0.278
same,glycan array binding signal (z-score),[13],-0.337
same,glycan array binding signal (z-score),[14],-0.49
same,glycan array binding signal (z-score),[15],-0.329
same,glycan array binding signal (z-score),Man(b1-4)GlcNAc,-0.406
same,glycan array binding signal (z-score),Neu5Ac(a2-3)Gal,-0.52
same,glycan array binding signal (z-score),[16],-0.388
same,glycan array binding signal (z-score),[17],-0.522
same,glycan array binding signal (z-score),Neu5Ac(a2-3)Gal(b1-4)Glc,-0.335
same,glycan array binding signal (z-score),[18],4.89
same,glycan array binding signal (z-score),[19],-0.127
same,glycan array binding signal (z-score),[20],-0.483
same,glycan array binding signal (z-score),[21],2.9
same,glycan array binding signal (z-score),[22],-0.486
